# Experimental data: paper PMC7862700, “An all-to-all approach to the identification of sequence-specific readers for epigenetic DNA modifications on cytosine”
# What was measured:
# Assay in all cases: DAPPL (digital affinity profiling via proximity ligation, sequencing); 10 mM Tris-HCl pH 7.5, 50 mM NaCl, 1 mM DTT, 4% glycerol, room temperature, 30 min; GST-TFs on glutathione beads, 16-mer random dsDNA library, 0.1% formaldehyde crosslink after washing; high values mean tight binding
# FLI1 = molecular target: T1, FLI1 (Homo sapiens, UniProt Q01543 1-452); details: protein: recombinant; tags: N-terminal GST; dsDNA, one strand shown
# T1 sequence: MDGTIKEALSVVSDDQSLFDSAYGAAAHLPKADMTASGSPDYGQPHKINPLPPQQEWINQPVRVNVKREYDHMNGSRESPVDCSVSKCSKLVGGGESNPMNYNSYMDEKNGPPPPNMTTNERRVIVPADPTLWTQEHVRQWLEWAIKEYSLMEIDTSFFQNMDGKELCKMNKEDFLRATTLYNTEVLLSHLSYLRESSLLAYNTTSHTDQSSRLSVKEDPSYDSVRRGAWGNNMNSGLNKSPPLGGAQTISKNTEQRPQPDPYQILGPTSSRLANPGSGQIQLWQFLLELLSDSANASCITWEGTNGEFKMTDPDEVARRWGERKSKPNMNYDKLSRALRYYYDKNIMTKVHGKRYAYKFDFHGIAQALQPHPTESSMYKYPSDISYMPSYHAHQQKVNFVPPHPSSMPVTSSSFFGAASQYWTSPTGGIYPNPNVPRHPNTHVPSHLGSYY
# In short: (§1)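 Sequencing on an Illumina NextSeq500 followed washing, crosslinking with 0.1% formaldehyde, proximity ligation (BsaI/T4 ligase, 1 h, 37 °C) and PCR amplification of pools that had been incubated for 30 min at room temperature with 200 nmole of a random double-stranded 16-mer DNA library in Tris/NaCl/DTT/glycerol buffer. Each pool held DNA-barcoded human transcription factors, expressed in yeast as GST fusions and captured on glutathione beads, plus a tag-only sample. Binding signal is a hexamer's read frequency for a factor divided by its frequency in the tag-only sample.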
# ELK1 = molecular target: T2, ELK1 (Homo sapiens, UniProt P19419 1-428); details: protein: recombinant; tags: N-terminal GST; dsDNA, one strand shown
# T2 sequence: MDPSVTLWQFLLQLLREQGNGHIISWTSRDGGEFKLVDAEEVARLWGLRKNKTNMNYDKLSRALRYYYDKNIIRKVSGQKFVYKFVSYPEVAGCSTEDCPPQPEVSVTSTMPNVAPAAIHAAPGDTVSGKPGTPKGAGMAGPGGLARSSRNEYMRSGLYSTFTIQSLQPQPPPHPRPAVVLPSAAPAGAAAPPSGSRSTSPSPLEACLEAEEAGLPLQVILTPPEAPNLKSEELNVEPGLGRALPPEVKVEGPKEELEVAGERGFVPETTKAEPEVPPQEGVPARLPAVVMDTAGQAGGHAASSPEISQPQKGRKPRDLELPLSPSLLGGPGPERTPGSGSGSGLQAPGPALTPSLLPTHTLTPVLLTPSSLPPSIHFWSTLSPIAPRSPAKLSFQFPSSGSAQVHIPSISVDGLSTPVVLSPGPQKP
# In short: as §1
# GABPA = molecular target: T3, GABPA (Homo sapiens, UniProt Q06546 1-454); details: protein: recombinant; tags: N-terminal GST; dsDNA, one strand shown
# T3 sequence: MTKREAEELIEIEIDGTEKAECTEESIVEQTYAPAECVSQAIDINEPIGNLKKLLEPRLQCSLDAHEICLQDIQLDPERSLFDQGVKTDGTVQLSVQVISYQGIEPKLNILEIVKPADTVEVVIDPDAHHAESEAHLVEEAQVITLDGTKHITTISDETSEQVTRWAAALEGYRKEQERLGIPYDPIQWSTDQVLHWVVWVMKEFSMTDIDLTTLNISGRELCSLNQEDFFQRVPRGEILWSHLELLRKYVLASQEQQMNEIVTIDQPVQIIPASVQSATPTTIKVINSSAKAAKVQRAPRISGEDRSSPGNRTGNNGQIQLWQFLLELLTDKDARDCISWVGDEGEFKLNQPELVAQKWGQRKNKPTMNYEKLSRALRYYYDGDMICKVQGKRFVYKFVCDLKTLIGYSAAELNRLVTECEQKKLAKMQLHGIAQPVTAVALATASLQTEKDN
# In short: as §1
# ERG = molecular target: T4, ERG (Homo sapiens, UniProt P11308 1-479); details: protein: recombinant; tags: N-terminal GST; dsDNA, one strand shown
# T4 sequence: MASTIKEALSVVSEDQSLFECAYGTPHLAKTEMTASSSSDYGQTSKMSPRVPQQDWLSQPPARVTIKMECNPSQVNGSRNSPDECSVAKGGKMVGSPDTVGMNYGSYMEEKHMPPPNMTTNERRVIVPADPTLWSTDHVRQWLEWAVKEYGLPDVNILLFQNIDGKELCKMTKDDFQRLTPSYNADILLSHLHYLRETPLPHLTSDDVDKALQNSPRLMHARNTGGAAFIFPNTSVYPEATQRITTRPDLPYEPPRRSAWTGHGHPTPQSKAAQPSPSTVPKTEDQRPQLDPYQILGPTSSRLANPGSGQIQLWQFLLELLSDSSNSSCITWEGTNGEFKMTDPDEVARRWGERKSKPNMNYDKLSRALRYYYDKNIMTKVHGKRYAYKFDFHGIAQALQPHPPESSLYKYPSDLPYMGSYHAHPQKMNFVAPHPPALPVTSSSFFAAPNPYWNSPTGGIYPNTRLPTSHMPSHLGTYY
# In short: as §1
# ELF1 = ELF1 (Homo sapiens, UniProt P32519 1-619); details: protein: recombinant; tags: N-terminal GST; dsDNA, one strand shown
# In short: as §1
# EHF = molecular target: T5, EHF (Homo sapiens, UniProt Q9NZC4 1-300); details: protein: recombinant; tags: N-terminal GST; dsDNA, one strand shown
# T5 sequence: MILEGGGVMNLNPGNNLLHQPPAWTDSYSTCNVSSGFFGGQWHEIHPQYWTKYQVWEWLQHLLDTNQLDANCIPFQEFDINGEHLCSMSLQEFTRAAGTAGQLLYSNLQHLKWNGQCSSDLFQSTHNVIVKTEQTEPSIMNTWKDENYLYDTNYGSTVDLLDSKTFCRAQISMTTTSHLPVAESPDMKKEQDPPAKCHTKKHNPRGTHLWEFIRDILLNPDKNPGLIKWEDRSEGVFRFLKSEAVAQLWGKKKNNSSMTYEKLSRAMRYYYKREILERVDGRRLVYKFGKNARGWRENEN
# In short: as §1
# SPI1 = SPI1 (Homo sapiens, UniProt P17947 1-270); details: protein: recombinant; tags: N-terminal GST; dsDNA, one strand shown
# In short: as §1
# SPIB = SPIB (Homo sapiens, UniProt Q01892 1-262); details: protein: recombinant; tags: N-terminal GST; dsDNA, one strand shown
# In short: as §1
# ELK3 = molecular target: T6, ELK3 (Homo sapiens, UniProt P41970 1-407); details: protein: recombinant; tags: N-terminal GST; dsDNA, one strand shown
# T6 sequence: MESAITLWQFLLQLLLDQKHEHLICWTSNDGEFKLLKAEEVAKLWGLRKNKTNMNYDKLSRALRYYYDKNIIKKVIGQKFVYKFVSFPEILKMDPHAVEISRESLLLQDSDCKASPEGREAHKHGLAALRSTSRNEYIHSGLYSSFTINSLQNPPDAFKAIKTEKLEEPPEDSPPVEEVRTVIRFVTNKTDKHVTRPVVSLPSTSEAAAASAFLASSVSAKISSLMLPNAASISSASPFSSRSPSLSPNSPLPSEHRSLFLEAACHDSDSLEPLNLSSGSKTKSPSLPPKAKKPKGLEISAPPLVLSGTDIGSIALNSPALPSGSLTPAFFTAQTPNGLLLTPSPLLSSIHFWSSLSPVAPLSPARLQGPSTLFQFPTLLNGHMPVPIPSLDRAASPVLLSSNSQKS
# In short: as §1
# FEV = molecular target: T7, FEV (Homo sapiens, UniProt Q99581 1-238); details: protein: recombinant; tags: N-terminal GST; dsDNA, one strand shown
# T7 sequence: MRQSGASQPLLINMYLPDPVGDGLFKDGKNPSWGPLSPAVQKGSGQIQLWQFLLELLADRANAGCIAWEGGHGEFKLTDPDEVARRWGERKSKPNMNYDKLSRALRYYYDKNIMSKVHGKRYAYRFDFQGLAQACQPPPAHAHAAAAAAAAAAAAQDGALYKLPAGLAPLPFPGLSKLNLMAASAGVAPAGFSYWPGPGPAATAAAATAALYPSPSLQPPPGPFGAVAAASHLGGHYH
# In short: as §1
# ETV5 = ETV5 (Homo sapiens, UniProt P41161 1-510); details: protein: recombinant; tags: N-terminal GST; dsDNA, one strand shown
# In short: as §1
# HSF1 = HSF1 (Homo sapiens, UniProt Q00613 1-529); details: protein: recombinant; tags: N-terminal GST; chain copies: 3; dsDNA, one strand shown
# In short: as §1
# SPIC = molecular target: T8, SPIC (Homo sapiens, UniProt Q8N5J4 1-248); details: protein: recombinant; tags: N-terminal GST; dsDNA, one strand shown
# T8 sequence: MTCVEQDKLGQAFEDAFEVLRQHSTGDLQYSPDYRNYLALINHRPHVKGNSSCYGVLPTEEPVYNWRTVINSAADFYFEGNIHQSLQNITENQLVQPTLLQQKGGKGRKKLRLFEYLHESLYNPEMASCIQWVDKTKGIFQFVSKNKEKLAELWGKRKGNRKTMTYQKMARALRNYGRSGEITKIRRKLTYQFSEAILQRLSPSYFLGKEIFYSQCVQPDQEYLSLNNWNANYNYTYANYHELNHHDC
# In short: as §1
# ELF4 = ELF4 (Homo sapiens, UniProt Q99607 1-663); details: protein: recombinant; tags: N-terminal GST; dsDNA, one strand shown
# In short: as §1
# ELK4 = molecular target: T9, ELK4 (Homo sapiens, UniProt P28324-2 1-405); details: protein: recombinant; tags: N-terminal GST; dsDNA, one strand shown
# T9 sequence: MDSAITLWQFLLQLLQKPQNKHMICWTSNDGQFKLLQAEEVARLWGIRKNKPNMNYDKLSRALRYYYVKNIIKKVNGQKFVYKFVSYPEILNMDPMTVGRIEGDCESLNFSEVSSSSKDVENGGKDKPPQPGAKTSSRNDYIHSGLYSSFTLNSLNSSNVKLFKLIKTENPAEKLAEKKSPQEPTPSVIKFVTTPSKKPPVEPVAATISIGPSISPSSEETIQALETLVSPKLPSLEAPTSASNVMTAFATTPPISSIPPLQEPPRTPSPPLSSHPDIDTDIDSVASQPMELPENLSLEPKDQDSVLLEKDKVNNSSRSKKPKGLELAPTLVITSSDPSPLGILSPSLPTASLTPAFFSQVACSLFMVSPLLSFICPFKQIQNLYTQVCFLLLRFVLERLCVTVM
# In short: as §1
# ETV2 = molecular target: T10, ETV2 (Homo sapiens, UniProt O00321 1-342); details: protein: recombinant; tags: N-terminal GST; dsDNA, one strand shown
# T10 sequence: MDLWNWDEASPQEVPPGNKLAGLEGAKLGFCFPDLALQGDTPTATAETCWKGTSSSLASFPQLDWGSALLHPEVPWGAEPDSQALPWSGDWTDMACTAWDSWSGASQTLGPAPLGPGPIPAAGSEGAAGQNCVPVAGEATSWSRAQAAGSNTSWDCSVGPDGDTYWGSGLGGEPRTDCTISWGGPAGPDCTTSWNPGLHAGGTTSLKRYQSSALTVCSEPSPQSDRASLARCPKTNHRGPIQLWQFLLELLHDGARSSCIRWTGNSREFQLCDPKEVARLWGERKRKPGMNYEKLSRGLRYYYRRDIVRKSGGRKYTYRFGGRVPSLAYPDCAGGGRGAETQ
# In short: as §1
# ELF3 = molecular target: T11, ELF3 (Homo sapiens, UniProt P78545 1-371); details: protein: recombinant; tags: N-terminal GST; dsDNA, one strand shown
# T11 sequence: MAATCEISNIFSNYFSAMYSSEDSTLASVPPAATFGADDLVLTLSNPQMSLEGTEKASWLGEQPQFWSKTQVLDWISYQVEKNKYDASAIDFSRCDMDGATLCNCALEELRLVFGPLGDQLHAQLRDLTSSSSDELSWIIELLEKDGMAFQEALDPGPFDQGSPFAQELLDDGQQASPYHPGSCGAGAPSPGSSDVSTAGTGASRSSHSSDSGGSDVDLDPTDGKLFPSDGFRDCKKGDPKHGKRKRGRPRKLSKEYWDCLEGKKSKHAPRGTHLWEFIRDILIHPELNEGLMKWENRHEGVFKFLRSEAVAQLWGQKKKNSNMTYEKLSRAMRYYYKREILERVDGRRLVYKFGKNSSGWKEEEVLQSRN
# In short: as §1
# CRX = CRX (Homo sapiens, UniProt O43186 1-299); details: protein: recombinant; tags: N-terminal GST; dsDNA, one strand shown
# In short: as §1
# ETV1 = ETV1 (Homo sapiens, UniProt P50549 1-477); details: protein: recombinant; tags: N-terminal GST; dsDNA, one strand shown
# In short: as §1
# ETV5, sequence (P41161 whole entry): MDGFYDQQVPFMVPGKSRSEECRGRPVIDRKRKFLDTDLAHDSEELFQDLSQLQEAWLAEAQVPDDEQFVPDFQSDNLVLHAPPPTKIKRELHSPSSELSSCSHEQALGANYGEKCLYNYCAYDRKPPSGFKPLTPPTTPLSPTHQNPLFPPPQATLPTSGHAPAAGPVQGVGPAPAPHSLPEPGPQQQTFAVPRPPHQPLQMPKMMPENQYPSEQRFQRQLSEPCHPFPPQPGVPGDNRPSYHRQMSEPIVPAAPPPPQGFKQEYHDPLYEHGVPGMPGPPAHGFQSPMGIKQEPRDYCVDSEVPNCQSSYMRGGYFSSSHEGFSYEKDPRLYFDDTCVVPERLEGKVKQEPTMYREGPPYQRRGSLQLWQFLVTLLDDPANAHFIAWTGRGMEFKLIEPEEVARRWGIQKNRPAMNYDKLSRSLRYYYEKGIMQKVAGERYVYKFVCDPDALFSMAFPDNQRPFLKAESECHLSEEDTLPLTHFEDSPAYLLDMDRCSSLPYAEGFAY
# CRX, sequence (O43186 whole entry): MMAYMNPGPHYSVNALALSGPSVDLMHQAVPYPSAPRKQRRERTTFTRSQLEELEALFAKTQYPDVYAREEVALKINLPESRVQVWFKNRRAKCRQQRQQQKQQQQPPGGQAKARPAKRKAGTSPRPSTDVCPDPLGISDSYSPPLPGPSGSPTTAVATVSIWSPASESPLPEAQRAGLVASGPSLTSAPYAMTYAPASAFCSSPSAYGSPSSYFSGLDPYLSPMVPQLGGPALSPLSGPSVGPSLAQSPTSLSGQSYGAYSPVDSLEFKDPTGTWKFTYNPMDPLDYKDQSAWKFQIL
# SPIB, sequence (Q01892 whole entry): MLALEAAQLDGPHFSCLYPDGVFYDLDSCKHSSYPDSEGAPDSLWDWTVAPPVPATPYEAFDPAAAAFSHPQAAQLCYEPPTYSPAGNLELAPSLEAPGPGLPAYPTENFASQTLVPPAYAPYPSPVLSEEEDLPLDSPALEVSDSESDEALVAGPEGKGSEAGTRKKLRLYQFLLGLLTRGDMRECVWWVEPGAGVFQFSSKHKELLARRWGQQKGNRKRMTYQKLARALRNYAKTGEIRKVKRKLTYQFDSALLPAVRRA
# ELF4, sequence (Q99607 whole entry): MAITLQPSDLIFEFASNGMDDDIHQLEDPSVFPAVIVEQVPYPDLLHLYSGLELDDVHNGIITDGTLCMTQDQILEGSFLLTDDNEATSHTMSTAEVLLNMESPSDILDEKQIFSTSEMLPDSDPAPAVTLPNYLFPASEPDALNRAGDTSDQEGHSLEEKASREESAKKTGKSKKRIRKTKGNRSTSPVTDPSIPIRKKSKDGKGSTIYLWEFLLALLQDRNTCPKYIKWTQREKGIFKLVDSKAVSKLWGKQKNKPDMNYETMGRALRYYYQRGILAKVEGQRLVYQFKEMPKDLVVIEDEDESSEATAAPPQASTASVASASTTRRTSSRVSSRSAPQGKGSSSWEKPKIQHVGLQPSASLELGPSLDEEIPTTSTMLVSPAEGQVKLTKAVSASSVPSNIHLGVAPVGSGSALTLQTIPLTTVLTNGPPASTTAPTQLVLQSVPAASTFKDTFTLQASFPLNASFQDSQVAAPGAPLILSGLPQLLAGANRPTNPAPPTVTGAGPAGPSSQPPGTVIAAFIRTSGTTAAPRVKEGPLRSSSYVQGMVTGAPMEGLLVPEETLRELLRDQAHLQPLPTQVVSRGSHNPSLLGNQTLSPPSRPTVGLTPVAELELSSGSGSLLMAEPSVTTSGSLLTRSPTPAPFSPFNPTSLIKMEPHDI
# ETV1, sequence (P50549 whole entry): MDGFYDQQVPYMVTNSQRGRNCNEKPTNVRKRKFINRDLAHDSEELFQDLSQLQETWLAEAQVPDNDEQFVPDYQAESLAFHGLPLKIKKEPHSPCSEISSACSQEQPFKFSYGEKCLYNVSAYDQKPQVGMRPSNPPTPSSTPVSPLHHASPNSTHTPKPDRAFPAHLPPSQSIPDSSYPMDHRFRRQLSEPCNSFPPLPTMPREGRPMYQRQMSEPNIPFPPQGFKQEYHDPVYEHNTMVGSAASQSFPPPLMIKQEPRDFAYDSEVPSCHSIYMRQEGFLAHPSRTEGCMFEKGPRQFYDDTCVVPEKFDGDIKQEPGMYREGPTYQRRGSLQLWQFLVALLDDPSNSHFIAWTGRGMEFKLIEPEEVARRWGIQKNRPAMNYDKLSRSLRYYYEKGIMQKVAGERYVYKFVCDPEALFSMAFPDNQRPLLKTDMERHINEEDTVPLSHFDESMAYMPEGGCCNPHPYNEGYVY
# HSF1, sequence (Q00613 whole entry): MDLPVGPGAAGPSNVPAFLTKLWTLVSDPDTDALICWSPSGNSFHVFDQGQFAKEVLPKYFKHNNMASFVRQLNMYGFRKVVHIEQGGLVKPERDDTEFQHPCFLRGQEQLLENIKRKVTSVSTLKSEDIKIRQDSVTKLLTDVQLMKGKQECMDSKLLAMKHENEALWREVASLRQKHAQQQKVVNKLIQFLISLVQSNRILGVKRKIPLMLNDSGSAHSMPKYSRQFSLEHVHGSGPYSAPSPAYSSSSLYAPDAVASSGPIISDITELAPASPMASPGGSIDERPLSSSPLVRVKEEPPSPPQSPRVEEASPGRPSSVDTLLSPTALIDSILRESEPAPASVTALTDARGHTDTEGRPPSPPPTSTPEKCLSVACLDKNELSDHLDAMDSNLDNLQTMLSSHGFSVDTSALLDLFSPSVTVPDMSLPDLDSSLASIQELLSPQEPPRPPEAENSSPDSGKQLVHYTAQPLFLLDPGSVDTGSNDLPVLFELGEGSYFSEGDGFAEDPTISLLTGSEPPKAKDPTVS
# ELF1, sequence (P32519 whole entry): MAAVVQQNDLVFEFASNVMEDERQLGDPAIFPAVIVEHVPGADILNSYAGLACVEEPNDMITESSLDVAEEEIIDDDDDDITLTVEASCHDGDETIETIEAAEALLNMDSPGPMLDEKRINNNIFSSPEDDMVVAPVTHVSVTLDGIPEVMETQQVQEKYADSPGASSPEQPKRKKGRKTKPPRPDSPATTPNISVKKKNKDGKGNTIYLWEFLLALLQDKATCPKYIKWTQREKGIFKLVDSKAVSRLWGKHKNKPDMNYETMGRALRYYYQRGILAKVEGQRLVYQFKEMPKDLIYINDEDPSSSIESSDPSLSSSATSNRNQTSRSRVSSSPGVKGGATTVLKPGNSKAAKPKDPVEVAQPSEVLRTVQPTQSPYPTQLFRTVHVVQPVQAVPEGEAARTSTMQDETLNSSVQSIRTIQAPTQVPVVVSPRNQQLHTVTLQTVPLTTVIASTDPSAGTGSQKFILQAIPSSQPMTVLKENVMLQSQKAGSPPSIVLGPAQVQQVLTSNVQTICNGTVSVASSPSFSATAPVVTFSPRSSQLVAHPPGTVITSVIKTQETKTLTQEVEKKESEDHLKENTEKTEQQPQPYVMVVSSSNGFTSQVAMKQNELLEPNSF
sequence,measurement,setting,value
AAAATA,binding signal,FLI1,"1.17 fold enrichment (6-mer frequency, TF over GST control)"
same,binding signal,ELK1,"1.12 fold enrichment (6-mer frequency, TF over GST control)"
same,binding signal,GABPA,"1.18 fold enrichment (6-mer frequency, TF over GST control)"
same,binding signal,ERG,"1.19 fold enrichment (6-mer frequency, TF over GST control)"
same,binding signal,ELF1,"1.19 fold enrichment (6-mer frequency, TF over GST control)"
same,binding signal,EHF,"1.13 fold enrichment (6-mer frequency, TF over GST control)"
same,binding signal,SPI1,"1.18 fold enrichment (6-mer frequency, TF over GST control)"
same,binding signal,SPIB,"1.23 fold enrichment (6-mer frequency, TF over GST control)"
same,binding signal,ELK3,"1.17 fold enrichment (6-mer frequency, TF over GST control)"
same,binding signal,FEV,"1.15 fold enrichment (6-mer frequency, TF over GST control)"
same,binding signal,ETV5,"1.17 fold enrichment (6-mer frequency, TF over GST control)"
same,binding signal,HSF1,"1.34 fold enrichment (6-mer frequency, TF over GST control)"
same,binding signal,SPIC,"1.16 fold enrichment (6-mer frequency, TF over GST control)"
same,binding signal,ELF4,"1.17 fold enrichment (6-mer frequency, TF over GST control)"
same,binding signal,ELK4,"1.19 fold enrichment (6-mer frequency, TF over GST control)"
same,binding signal,ETV2,"1.21 fold enrichment (6-mer frequency, TF over GST control)"
same,binding signal,ELF3,"1.06 fold enrichment (6-mer frequency, TF over GST control)"
same,binding signal,CRX,"1.35 fold enrichment (6-mer frequency, TF over GST control)"
same,binding signal,ETV1,"1.1 fold enrichment (6-mer frequency, TF over GST control)"
